Assay outcomes (PubChem)
KCNH2 3.1 block: KCNH2 3.1 (human) potassium channel inhibition | activity change, % (tested at about 1.8 µM) | 340,000 tested, 0.95% active | U2OS KCNH2 3.1, thallium flux FluxOr; active compounds read low;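 active = maximum activity change below -70%; inconclusive = maximum activity change from -70% to -50%; inactive = maximum activity change above -50%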;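 note: thallium influx rate constant from kinetic fluorescence after stimulation buffer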
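U2OS cells transduced with KCNH2 3.1 mutant virus (1.77 x 10^8 /mL, 4 h), plated overnight at 37 C, loaded 45 min with FluxOr dye plus Red40 quencher. Thallium flux rate constant from kinetic reads after stimulation buffer, normalised to controls.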
TRPV1 agonist: agonists of human vanilloid receptor 1 (TRPV1); activation, % at 8.33 µM; TRPV1-expressing cells, Fluo-8 calcium influx, agonist mode; 320,000 tested, 0.19% active; Q8NER1; in the data active = activation above about 80%; inconclusive = between about 30% and that limit
Target sequence (Q8NER1 whole entry, looked up): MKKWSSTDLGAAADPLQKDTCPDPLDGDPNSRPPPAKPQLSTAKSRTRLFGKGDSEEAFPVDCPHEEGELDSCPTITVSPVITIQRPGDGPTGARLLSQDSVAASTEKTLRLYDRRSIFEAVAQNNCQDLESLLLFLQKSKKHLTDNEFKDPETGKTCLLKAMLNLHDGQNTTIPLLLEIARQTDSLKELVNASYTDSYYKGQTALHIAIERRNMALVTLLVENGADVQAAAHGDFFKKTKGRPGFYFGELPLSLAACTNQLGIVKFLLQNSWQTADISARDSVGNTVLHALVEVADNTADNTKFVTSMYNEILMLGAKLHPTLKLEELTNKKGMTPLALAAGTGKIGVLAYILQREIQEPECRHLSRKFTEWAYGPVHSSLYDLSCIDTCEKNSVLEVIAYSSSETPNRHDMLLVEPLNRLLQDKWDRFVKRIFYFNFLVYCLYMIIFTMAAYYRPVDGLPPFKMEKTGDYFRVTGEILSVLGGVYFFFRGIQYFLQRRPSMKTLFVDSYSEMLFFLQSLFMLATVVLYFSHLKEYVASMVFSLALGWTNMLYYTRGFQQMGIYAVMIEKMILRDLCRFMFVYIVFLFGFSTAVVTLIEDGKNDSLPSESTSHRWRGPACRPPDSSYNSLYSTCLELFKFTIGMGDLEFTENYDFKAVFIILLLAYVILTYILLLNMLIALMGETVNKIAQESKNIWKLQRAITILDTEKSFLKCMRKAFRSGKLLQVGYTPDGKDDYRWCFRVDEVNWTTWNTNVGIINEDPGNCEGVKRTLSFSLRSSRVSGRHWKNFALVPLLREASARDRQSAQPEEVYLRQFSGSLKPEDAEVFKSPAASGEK
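Cells expressing TRPV1 were dye-loaded with Fluo-8 and read kinetically: 10 s baseline, 3 min after compound (agonist portion), then 2 min after EC20 capsaicin (allosteric enhancer portion). Calcium-bound dye fluorescence at 480/520 nm.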
hERG WT inh: inhibitors of human wildtype KCNH2 potassium channel; Q12809; U2OS, BacMam KCNH2, thallium flux FluxOr; active compounds read low; activity change, % at 1.84 µM; 340,000 tested, 0.37% active; AID 720551;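 active = maximum activity change below -70%; inconclusive = maximum activity change between -70% and -50%; inactive = maximum activity change above -50%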
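U2OS cells were transduced with wild-type KCNH2 virus (2.03 x 10^8 / mL) for 4 h at room temperature, then cultured overnight at 37 C. Thallium flux was read with FluxOr dye. Rate constants were normalized to DMSO controls.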
TRPV1 potentiator: human TRPV1 potentiation. potentiation, % at 8.33 µM. TRPV1-expressing cells, Fluo-8 calcium influx, capsaicin EC20 potentiation. 320,000 tested, 0.02% active. Q8NER1; in the data active = potentiation above about 80%; inconclusive = between about 30% and that limit
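Fluo-8 calcium influx in TRPV1-expressing cells, kinetic read (ex 480/em 520 nm). Compound added and read 3 min for agonist activity, followed by capsaicin at EC20 final and 2 min further read for enhancement.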
ClpP mod: qHTS Assay for Activators of ClpP; ATP-dependent Clp protease proteolytic subunit (Bacillus subtilis (strain 168)), P80244; purified B. subtilis ClpP, FRET peptide cleavage, 20 min; Potency, µM (series often up to 57.5 µM); 340,000 tested, 1.9% active; AID 651965, 2013; active = well fitted falling curve with a large enough effect; inconclusive = small, poorly fitted or top-dose-only effect; inactive = no such curve, though single readings can be large or run the other way; note: the source files actives as falling curves though it sought activators and does not explain the sign; nearly all actives have a fitted effect of over 65% in size
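FRET quenching reversal measured ClpP activation: 10 microg/mL B. subtilis ClpP at pH 8 with the FRET-FV decapeptide, read at 430 nm after 320 nm excitation. The 20-min minus 0-min signal was scaled between DMSO/no-enzyme wells and ADEP (5.8 microM final).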
p53 reactivation: re-activators of mutant p53; H1299 p53-A138V BP100-luciferase reporter, luminescence, 24 h; Potency, µM (series often up to 92.2 µM), actives largely listed as activators; 320,000 tested, 0.063% active; AID 504706; active = well fitted activation curve with a large enough effect; inconclusive = small, poorly fitted or top-dose-only effect; inactive = no such curve, though single readings can be large or run the other way; note: nearly all actives have a fitted effect of over 45% in size
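p53-null H1299 cells stably carrying temperature-sensitive p53-A138V and a BP100-luciferase reporter were pinned with compounds (4-point, 1:5 series) and held 24 hrs at 37 deg C. Luminescence was read 10 min after detection reagent.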
Hits are given with their value; - = inactive; ? = inconclusive; . = no result shown. Rows were chosen to be rich in hits. Some 2.6% of all compounds tested hit in one or more screens of this group.

SMILES | KCNH2 3.1 block | TRPV1 agonist | hERG WT inh | TRPV1 potentiator | ClpP mod | p53 reactivation
COc1cc2[nH]c(=O)c(C(=O)NCCCN3CCCCC3)c(O)c2cc1OC | - | - | - | - | 3.55µM | -
COc1ccc(OC)c(-c2cc(C(=O)Nc3c(C)nn(Cc4ccccc4C)c3C)no2)c1 | - | - | - | - | ? | -
CCOC(=O)c1cc2c(=O)n3ccccc3nc2n(C(C)C)c1=NC(=O)c1ccncc1 | - | - | - | - | 28µM | -
CCc1c(C)c2ccc(OCC(=O)OC)cc2oc1=O | - | - | - | - | 14µM | -
Cc1nn(CC(=O)N2CCN(c3ccccc3)CC2)c(=O)c2cc3sccc3n12 | . | . | . | . | - | .
Cc1nn(C)c(C(=O)Nc2ccc(S(=O)(=O)NC34CC5CC(CC(C5)C3)C4)cc2)c1Br | - | - | - | 81 | - | ?
CN(C)c1ccc(/C=C/c2ccnc3ccccc23)c(F)c1 | . | . | . | . | - | .
Cc1cc(CN2CCOCC2)c(O)c(C2(C)CCCCC2)c1 | - | - | - | - | - | -
Cc1ccccc1N(CC(=O)N/N=C/c1ccc(N(C)C)cc1)C(=O)c1ccccc1 | - | - | - | - | 35µM | -
CC(=O)c1cccc(NC(=O)Cn2c(=O)c(CNc3ccc(C)cc3)cc3cc4c(cc32)OCCO4)c1 | . | . | . | . | - | .
COC(=O)c1c(C)c[nH]c1C | - | - | - | - | - | -
FC(F)(F)c1ccc(-c2noc(CN3CCCN(C4CCCCC4)CC3)n2)cc1 | -93.5 | - | - | - | - | -
Cc1ccc2nc(/C=C/c3ccc(N(C)C)cc3)ccc2c1 | . | . | . | . | - | .
COc1ccc(CCNC(=O)c2cnc3sc(N4CCOCC4)nn3c2=O)cc1 | . | . | . | . | 28.2µM | .
CC(C)(C)c1ccc(OCC(O)CN2CCCC2)cc1 (stereo not drawn) | - | - | - | - | - | -
O=C(Nc1ccccc1N1CCN(C(=O)c2ccc(Cl)cc2)CC1)c1ccc2c(c1)OCO2 | -82 | - | - | - | - | -
COC(=O)[C@H](C)NC(=O)Nc1ccccc1C(F)(F)F | - | - | - | - | - | -
CCN(CC)c1cc(C)c2cc(NC(=O)CNC(C)=O)ccc2n1 | - | - | - | - | 15.8µM | -
CC1CC2(NC(=O)NC2=O)C(C)CN1C (stereo not drawn) | - | - | - | - | 25µM | -
CCOc1ncccc1C(=O)NCc1ccc(OC)c(OC)c1 | -102.2 | - | - | - | - | -
COc1ccccc1NC(=O)N(Cc1cc2cc(OC)c(OC)cc2[nH]c1=O)CC1CCCO1 (stereo not drawn) | - | - | - | - | - | -
O=c1[nH]c2cc3c(cc2cc1CN(Cc1ccccc1)Cc1nnnn1Cc1ccco1)OCCO3 | - | - | - | - | - | -
CC(C)NC(=O)C1CCC(Cn2c(=O)c3sccc3n(CC(=O)N3CCCC3)c2=O)CC1 (stereo not drawn) | . | . | . | . | - | .
CCOC(=O)c1cnn(-c2nc(-c3ccc(F)cc3)cs2)c1C(F)(F)F | - | - | - | - | 31.6µM | -
Cc1ccc(C=Nc2ccccc2C(=O)Nc2ccccc2)cc1 | - | - | - | - | 28µM | -
SMILES | KCNH2 3.1 block | TRPV1 agonist | hERG WT inh | TRPV1 potentiator | ClpP mod | p53 reactivation
COc1ccccc1NCc1nnc2n1CCCCC2 | . | . | . | . | - | .
CC(C)(C)c1ccc2c(c1)OC(C(=O)N/N=C\c1ccncc1)CO2 (stereo not drawn) | - | 109.1 | - | - | . | -
CNC(=O)CSc1nc2nn(-c3ccccc3)c(=O)c-2c2n1CCCCC2 | - | - | - | - | - | -
COc1ccc(C2Nc3ccccc3C(=O)N2Cc2ccco2)cc1CN1C(=O)c2ccccc2C1=O (stereo not drawn) | - | - | - | - | - | -
Cc1cc(C)c2c(=O)n3c(nc2c1)C(C)NC(=O)c1cccnc1-3 (stereo not drawn) | - | . | - | . | - | .
CCOc1ccc(CNC(=O)c2ccc3c(c2)c(C)c(C)n3Cc2ccc(Cl)cc2)cc1 | . | . | . | . | 15.8µM | .
Cc1nc(NC(=O)CSc2nnc(C)n2CC2CCCO2)sc1C (stereo not drawn) | - | - | -188 | - | - | -
CC(OC(=O)Cc1ccsc1)C(=O)Nc1ccc(Cl)cn1 (stereo not drawn) | - | - | - | - | 25µM | -
CCOC(=O)c1cnc2c(-c3ccc(Cl)cc3)cnn2c1C | - | - | - | - | . | -
CC(NC(=O)C1=CC=CN2CCS(=O)(=O)N=C12)c1ccc(Cl)cc1Cl (stereo not drawn) | - | - | - | - | 25µM | -
CCOC(=O)N/N=C/c1cn(CCCOc2ccccc2)c2ccccc12 | - | - | - | - | 28µM | -
CCOc1ncccc1C(=O)OC(C)C(=O)Nc1ccc(Cl)cn1 (stereo not drawn) | - | - | - | - | - | -
CCOC(=O)CC(=O)CSc1nc(-c2ccc3c(c2)OCO3)cc(C(F)(F)F)c1C#N | - | - | - | - | 20µM | -
CCOC(=O)c1sc2nc(CC(=O)OC)nc(NCc3ccc(Cl)cc3)c2c1C | - | - | - | - | 14µM | -
